Shown is part of a subset that was picked to be rich in hits.
Pf Dd2 inh: Plasmodium falciparum Dd2 growth inhibition; P. falciparum Dd2 growth, SYBR Green, 72 h; Potency, µM (series often up to 28.9 µM), without a hit: top-dose activity, negative = inhibition, usual class: inhibitors; actives 4.3% (n = 120,000); active = well fitted inhibition curve with a large enough effect;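 note: plate controls were DMSO vehicle for no effect and reference drug for full effect; nearly all actives have a fitted effect of over 65% in size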
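Infected erythrocytes (Dd2, 0.3% parasitemia, 2.5% hematocrit final) are added to compound in RPMI-1640/Albumax II medium, grown 72 h at 37C in low oxygen, then lysed with saponin/Triton-X containing SYBR Green and read by fluorescence.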
Active calls of the source: *; [ ] = another dose, or the depositor's remark. Potency is the fitted concentration of half-maximal effect.

For Cc1noc(C2CC3(CCN(C(=O)Cn4c(=O)oc5ccccc54)CC3)CN2C)n1 (centres undefined) the results were Pf Dd2 inh -29%.
Screening Cc1cncc(C(=O)N2CC[C@@H](c3ccc4ccccc4c3)[C@H](O)C2)c1 returned Pf Dd2 inh -15%.
For CC1=C[C@@H](CNC(=O)c2cnccn2)[C@H](C(C)C)C[C@H]1Cc1nc2ccc(C)cc2[nH]1 the results were Pf Dd2 inh -6%[44.1 µM].
`CCn1nc(C)cc1C(=O)N1CCOC[C@H](Oc2ccc(OC)cc2)C1` gave Pf Dd2 inh inactive.
`O=C1CC(c2ccccc2)N(S(=O)(=O)c2ccccc2)CCCCCN1` (centres undefined) gave Pf Dd2 inh inactive.
For COc1ncccc1-c1ccnc(-c2nnc(C)n2Cc2ccccc2)c1 the results were Pf Dd2 inh inactive.
COc1cc(NC(=O)CCc2nc(-c3cccs3)no2)cc(OC)c1OC was read as Pf Dd2 inh -4%.
For CC(C)(C)c1ccc(CN(Cc2ccco2)c2cnc(S(C)(=O)=O)nc2C(=O)Nc2ccc(F)cc2)cc1 the results were Pf Dd2 inh 7.9µM*.
Screening CC1(c2ccccc2)N(Cc2ncccn2)C(=O)OC12CCN(C(=O)Cc1ccc(Cl)cc1)CC2 (centres undefined) returned Pf Dd2 inh 13µM*.
Screening Cc1c(Cl)c(C(=O)N2CCCC(C)(Cc3ccc4c(c3)OCO4)C2)nn1C (centres undefined) returned Pf Dd2 inh -5%.
Cc1cc(N2CCC(C(=O)NCCC(C)C)CC2)n2nc(C)c(-c3ccc(Cl)cc3)c2n1 was read as Pf Dd2 inh 59%.
`O=C(Cc1cccc(F)c1)N1CCC(Cc2noc(C3CCOCC3)n2)C1` (centres undefined) gave Pf Dd2 inh -11%.
For O=C(c1ccco1)N1CCCC(CCc2cccc(F)c2)C1 (centres undefined) the results were Pf Dd2 inh -10%.
`O=C(NC1CC1)c1ccccc1OC1CN(C2CCC2)C1` gave Pf Dd2 inh 2.8µM*.
Cc1cccc(OCC(=O)Nc2c(C(=O)N3CCN(c4ccccc4F)CC3)oc3ccccc23)c1 was read as Pf Dd2 inh -20%.
For COc1ccc(CNC(=O)C[C@@H]2CCNC[C@@H]2Cc2cc(-c3ccc(OC)cc3)on2)cc1 the results were Pf Dd2 inh -2%.
`COCCOc1cc(C)c2c(c1C)C[C@H](C(C)C(=O)N1CCOCC1)CC2` (some centres undefined) gave Pf Dd2 inh -3%[44.1 µM].
Screening CC(C)c1nc2ccc(C(=O)NCCCN3CCN(c4cccc(Cl)c4)CC3)cc2o1 returned Pf Dd2 inh -2%.
Screening Cc1ccc(Cn2cc(-c3ccncc3)cc2C(=O)O)cc1 returned Pf Dd2 inh inactive.
Screening C=Cc1cccc(CN2CCCC3(CCNC3)C2)c1 (centres undefined) returned Pf Dd2 inh 10µM*.
For Cc1cnn(CCC(=O)NC2CCc3nnc(C)n3CC2)c1 (centres undefined) the results were Pf Dd2 inh 21%.
CC(C)Cc1noc(CN(C)C(=O)c2cc(C(C)C)n3ncnc3n2)n1 was read as Pf Dd2 inh -4%.
Screening COCCNC(=O)[C@H]1C[C@H](Oc2cccnc2)CN1S(=O)(=O)c1ccc(OC)cc1 returned Pf Dd2 inh 23%.
COc1ccc(CN2C[C@H](O)C[C@H]2c2nc(CS(=O)(=O)c3ccc(F)cc3)no2)cc1 was read as Pf Dd2 inh -22%.
CC(=O)c1ccc(N2CCN(c3ncnc4c3cnn4C)CC2)cc1 was read as Pf Dd2 inh inactive.
For CCn1c(CN2CCC(C)CC2)nc2cc(NC(=O)c3ccc([N+](=O)[O-])cc3)ccc21 the results were Pf Dd2 inh -28%.
O=C(c1cccc(F)c1)N1CCC(Oc2ccccc2-c2nc(C3CCOCC3)no2)C1 (centres undefined) was read as Pf Dd2 inh -2%.
`CCC(C)NC(=O)c1ccc(-c2cccc(C#N)c2)o1` (centres undefined) gave Pf Dd2 inh -8%.
For Cc1cc(CN2C[C@H](NC(=O)CNS(C)(=O)=O)[C@@H](C3CC3)C2)on1 the results were Pf Dd2 inh -12%.
CC1=NS(=O)(=O)N(C)C=C1C(=O)OCc1nc(-c2ccc(F)cc2)no1 was read as Pf Dd2 inh 56%.
Screening COCc1cc(C[C@H]2CNCC[C@H]2CC(=O)N2CCN(c3ccccc3OC)CC2)no1 returned Pf Dd2 inh -21%.
c1nnc(CC2CCCNC2)n1CC1CC1 (centres undefined) was read as Pf Dd2 inh 23%.
`Cc1ccc(C(=O)Nc2cccc(C(=O)O)c2)cc1S(=O)(=O)N1CCCC1` gave Pf Dd2 inh -14%.
CCc1noc(-c2cn(C3CCN(C(=O)c4ccc[nH]4)CC3)nn2)n1 was read as Pf Dd2 inh inactive.
Clc1ccccc1C1(c2ccnc(CC3CC3)n2)CCNCC1 was read as Pf Dd2 inh 5µM*.
For O=C(c1ccncc1)N1CCC(c2nc(C3CCOCC3)no2)C1 (centres undefined) the results were Pf Dd2 inh -14%.
`Cc1ccccc1-c1cccc(CCOc2cnc3c(ccn3CC(=O)O)c2)c1` gave Pf Dd2 inh inactive.
Screening COc1cc(C2C(C(=O)Nc3ccc(Cl)cc3)=C(C)Nc3nc(SC)nn32)cc(OC)c1OC (centres undefined) returned Pf Dd2 inh -5%.
For CC(C)CN1C(=O)c2cccn2CC1CNC(=O)c1ccc(F)cc1 (centres undefined) the results were Pf Dd2 inh -10%.
Screening CCC(=O)N1CCc2cc(Br)cc(S(=O)(=O)N3CCC(C(=O)Nc4ccc(OC)cc4)CC3)c21 returned Pf Dd2 inh -27%.
For O=C(NCc1cccs1)c1nc(-c2ccsc2)c2ccccn12 the results were Pf Dd2 inh inactive.
For Cc1cc(-c2nc(CC(C)C)nn2-c2ccccn2)cc(S(N)(=O)=O)c1C the results were Pf Dd2 inh -19%.
`Cc1nccn1CC(=O)N[C@@H]1CN(Cc2ccccn2)C[C@H]1CN(C)C` gave Pf Dd2 inh 40%.
COc1cccc(CC(=O)N2[C@@H]3CC[C@H]2CC(NC(=O)c2ccncc2)C3)c1 (some centres undefined) was read as Pf Dd2 inh -1%.
Cn1cc(CN2C[C@H](C(=O)Nc3ccccc3)C[C@@H]2c2cccc(C(F)(F)F)c2)cn1 was read as Pf Dd2 inh -21%[44.1 µM].
Cn1c(CN2CCOC[C@H]2c2ncc(-c3ccc(Cl)s3)[nH]2)nc2ccccc21 was read as Pf Dd2 inh 11µM*.
`C#CCNC(=O)[C@H]1O[C@H](CCN2CCOCC2)CC[C@@H]1O` gave Pf Dd2 inh 13%[44.1 µM].
`COc1ccccc1C1C=C(c2ccc(F)cc2)Nc2nc(-c3ccc(Cl)cc3)nn21` (centres undefined) gave Pf Dd2 inh 11µM*.
`COc1ccc2[nH]c3c(c2c1)CCNC31CCN(C(=O)Cc2cccc(F)c2)CC1` gave Pf Dd2 inh 7.1µM*.
`Cn1cnc(C(=O)N2CCCN(S(=O)(=O)c3ccccc3)CCC(=O)NCC2)c1` gave Pf Dd2 inh -6%.
CC[C@H]1CN(S(=O)(=O)c2c(C)noc2C)CC[C@H]1CC(=O)NCc1ccc(F)cc1 was read as Pf Dd2 inh -12%.
Screening C=CCNC(=O)C1CCCN(S(=O)(=O)c2ccccc2)CCC(=O)NCC1 (centres undefined) returned Pf Dd2 inh -6%.
Cc1nn2c(c1-c1ccccc1-c1ccccc1)N(C(=O)c1ccn(C)n1)CCC2 was read as Pf Dd2 inh -17%[44.1 µM].
Cc1nc(C)c(C(=O)N2CCCC(Cc3noc(-c4cnccn4)n3)C2)s1 (centres undefined) was read as Pf Dd2 inh -10%.

Assay outcomes (PubChem BioAssay)
